Laboratory results from PubChem BioAssay (NCI).
This is part of a sample that, as a whole, favours compounds with a hit. Of some 79,000 tested, about 15% had one in any assay. Active and inactive are the calls of the source. Rule as the data show it: active = growth inhibition above about 70%; inactive = the rest.

Tests used:
[1] = NCI Yeast Anticancer Drug Screen. Data for the rad52 strain (AID 147);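 also: 0% = growth of vehicle-treated control cultures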; settings: S. cerevisiae rad52 mutant growth inhibition, stronger effect = higher value
Summary of the method: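 Read-out: growth inhibition versus vehicle-treated controls. Cells were a DNA repair-deficient yeast strain treated with compounds.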

[2] = NCI Yeast Anticancer Drug Screen. Data for the rad50EPP+ strain (AID 151);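 also: 0% = growth of vehicle-treated control cultures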; settings: S. cerevisiae rad50 mutant strain, stronger effect = higher value
Summary of the method: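 Growth inhibition read against vehicle controls in rad50EPP+ yeast, a strain altered in DNA damage repair, after compound exposure.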

[3] = NCI Yeast Anticancer Drug Screen. Data for the mgt1 strain (AID 153); settings: S. cerevisiae mgt1 mutant growth inhibition, stronger effect = higher value
Summary of the method: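 mgt1 yeast grown with test compound; read-out is growth inhibition versus vehicle-treated cultures.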

[4] = NCI Yeast Anticancer Drug Screen. Data for the rad50 strain (AID 155);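 also: 0% = growth of vehicle-only cultures of the same strain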; settings: S. cerevisiae rad50 strain growth inhibition, stronger effect = higher value
Summary of the method: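 Genetically altered yeast (DNA repair pathway); compound treatment; growth inhibition vs vehicle ctrl.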

[5] = NCI Yeast Anticancer Drug Screen. Data for the mec2-1 strain (AID 157); settings: S. cerevisiae mec2-1 strain, stronger effect = higher value
Summary of the method: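 Yeast mec2-1 mutant treated with compound. Readout: growth inhibition vs vehicle controls.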

[6] = NCI Yeast Anticancer Drug Screen. Data for the rad14 strain (AID 159);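 also: 0% = growth of vehicle-treated control cultures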; settings: S. cerevisiae rad14 strain growth inhibition, stronger effect = higher value
Summary of the method: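 Test compounds were applied to a repair-deficient yeast strain. Its growth was then compared with that of cultures given vehicle alone, and inhibition was expressed relative to those controls.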

[7] = NCI Yeast Anticancer Drug Screen. Data for the sgs1 mgt1 strain (AID 161);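 also: 0% = growth of cultures given vehicle only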; settings: S. cerevisiae sgs1 mgt1 strain, stronger effect = higher value
Summary of the method: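 Genetically altered yeast, compound exposure, growth inhibition relative to vehicle.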

[8] = NCI Yeast Anticancer Drug Screen. Data for the cln2 rad14 strain (AID 165);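 also: 0% = growth equal to vehicle treated cultures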; settings: S. cerevisiae cln2 rad14 strain, stronger effect = higher value
Summary of the method: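 cln2 rad14 yeast strain; compound exposure; growth inhibition read vs vehicle controls.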

[9] = NCI Yeast Anticancer Drug Screen. Data for the bub3 strain (AID 167); settings: S. cerevisiae bub3 mutant strain, stronger effect = higher value
Summary of the method: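 Yeast carrying a defined mutation is treated with each compound, and growth is compared with that of vehicle-exposed cells to give inhibition.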

[10] = NCI Yeast Anticancer Drug Screen. Data for the wt2 strain (AID 169);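 also: 0% = growth of vehicle-treated yeast cultures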; settings: S. cerevisiae wt2 strain growth inhibition, stronger effect = higher value
Summary of the method: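 Read-out: growth inhibition versus vehicle-treated control cultures after compound exposure of the yeast strain.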

[11] = NCI Yeast Anticancer Drug Screen. Data for the mlh1 strain (AID 171);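 also: 0% = growth of vehicle-treated control cultures of the same strain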; settings: S. cerevisiae mlh1 strain growth inhibition, stronger effect = higher value
Summary of the method: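 Read-out: growth inhibition versus vehicle controls. Strain: engineered yeast with a defined DNA repair or cell cycle defect, compound-treated.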

[12] = NCI Yeast Anticancer Drug Screen. Data for the sgs1 strain (AID 173);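 also: 0% = growth of vehicle-only control cultures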; settings: S. cerevisiae sgs1 mutant, stronger effect = higher value
Summary of the method: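 Read-out: yeast growth inhibition relative to vehicle controls, following compound exposure of a strain with a defined DNA repair/cell cycle alteration.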

[13] = NCI Yeast Anticancer Drug Screen. Data for the mlh1 rad18 strain (AID 175); settings: S. cerevisiae mlh1 rad18 strain growth inhibition, stronger effect = higher value
Summary of the method: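 Yeast w/ defined DNA-repair lesions; compound exposure; growth vs vehicle controls → % inhibition.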

[14] = NCI Yeast Anticancer Drug Screen. Data for the wt1 strain (AID 149);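 also: 0% = growth of vehicle-treated wt1 cultures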; settings: S. cerevisiae wt1 strain (SPY 50644) growth inhibition, stronger effect = higher value
Summary of the method: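 wt1 yeast, compound-treated; % growth inhibition vs vehicle control.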

[15] = NCI Yeast Anticancer Drug Screen. Data for the CLN2oe strain (AID 163);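 also: 0% = growth of vehicle-only control cultures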; settings: S. cerevisiae CLN2oe strain, stronger effect = higher value
Summary of the method: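 Read-out: yeast growth inhibition, expressed relative to vehicle-only controls. The strain bears an engineered cell-cycle alteration.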

[16] = NCI Yeast Anticancer Drug Screen. Data for the rad18 strain (AID 177); settings: S. cerevisiae rad18 mutant growth inhibition, stronger effect = higher value
Summary of the method: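 Readout: growth inhibition vs vehicle controls. Cells: genetically altered yeast strain, DNA repair defect.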

[17] = at 5.0 µM (retest, dose inferred, filed as 0.5)
[18] = at 50.0 µM (retest, dose inferred, filed as 5.0)

Measured: growth inhibition

CCOc1ccc(NC(=O)C2=C(C)NC(C)=C(C(=O)Nc3ccc(OCC)cc3)C2c2cccc([N+](=O)[O-])c2)cc1
inactive: [1]; at 1.2 µM -2% | [1]; at 3.7 µM 0% | [1]; at 11.0 µM 5% | [1]; at 33.0 µM 49% | [2]; at 1.2 µM -1% | [2]; at 3.7 µM -1% | [2]; at 11.0 µM 1% | [2]; at 33.0 µM 3% | [2]; at 100.0 µM -4% | [3]; at 1.2 µM -1% | [3]; at 3.7 µM -2% | [3]; at 11.0 µM -3% | [3]; at 33.0 µM 30% | [4]; at 1.2 µM -3% | [4]; at 3.7 µM -1% | [4]; [17] -10% | [4]; at 11.0 µM -1% | [4]; at 33.0 µM 39% | [4]; at 50.0 µM 26.4% | [5]; at 1.2 µM -1% | [5]; at 3.7 µM -2% | [5]; [17] 0% | [5]; at 11.0 µM 1% | [5]; at 33.0 µM 36% | [5]; at 50.0 µM 34.6% | [6]; at 1.2 µM -2% | [6]; at 3.7 µM -2% | [6]; at 11.0 µM -1% | [6]; at 33.0 µM 9% | [7]; [17] -12% | [7]; [18] 29% | [7]; at 50.0 µM 27.1% | [8]; [17] -4% | [8]; at 50.0 µM 55.3% | [9]; at 1.2 µM -3% | [9]; at 3.7 µM -2% | [9]; [17] -8% | [9]; at 11.0 µM 1% | [9]; at 33.0 µM 54% | [9]; at 50.0 µM 41% | [10]; at 1.2 µM -3% | [10]; at 3.7 µM -2% | [10]; at 11.0 µM -2% | [10]; at 33.0 µM 22% | [11]; at 1.2 µM -2% | [11]; at 3.7 µM -1% | [11]; at 11.0 µM 1% | [11]; at 33.0 µM 25% | [12]; at 1.2 µM -2% | [12]; at 3.7 µM 0% | [12]; at 11.0 µM 4% | [12]; at 33.0 µM 44% | [13]; [17] -7% | [13]; at 50.0 µM 59.9%
active: [1]; at 100.0 µM 82% | [3]; at 100.0 µM 92% | [4]; [18] 84% | [4]; at 100.0 µM 79% | [5]; [18] 96% | [5]; at 100.0 µM 90% | [6]; at 100.0 µM 86% | [8]; [18] 90% | [9]; [18] 97% | [9]; at 100.0 µM 93% | [10]; at 100.0 µM 87% | [11]; at 100.0 µM 86% | [12]; at 100.0 µM 84% | [13]; [18] 95%

CCc1c[n+]([O-])c(C)cc1[N+](=O)[O-]
active: [2]; at 100.0 µM 85% | [4]; [18] 94% | [4]; at 50.0 µM 73.7% | [4]; at 100.0 µM 87% | [5]; [18] 77% | [5]; at 100.0 µM 92% | [6]; at 33.0 µM 94% | [6]; at 100.0 µM 98% | [7]; [18] 95% | [7]; at 50.0 µM 87.5% | [8]; [18] 94% | [8]; at 50.0 µM 88.2% | [12]; at 33.0 µM 85% | [12]; at 100.0 µM 93% | [13]; [18] 96% | [16]; at 3.7 µM 86% | [16]; at 11.0 µM 92% | [16]; at 33.0 µM 95% | [16]; at 100.0 µM 95%
inactive: [14]; at 1.2 µM 0% | [14]; at 3.7 µM -1% | [14]; at 11.0 µM 0% | [14]; at 33.0 µM -1% | [14]; at 100.0 µM 13% | [2]; at 1.2 µM -1% | [2]; at 3.7 µM 6% | [2]; at 11.0 µM 25% | [2]; at 33.0 µM 55% | [3]; at 1.2 µM -2% | [3]; at 3.7 µM -2% | [3]; at 11.0 µM -2% | [3]; at 33.0 µM 17% | [3]; at 100.0 µM 22% | [4]; at 1.2 µM 1% | [4]; at 3.7 µM 6% | [4]; [17] 17% | [4]; at 11.0 µM 18% | [4]; at 33.0 µM 53% | [5]; at 1.2 µM -2% | [5]; at 3.7 µM 1% | [5]; [17] -6% | [5]; at 11.0 µM 2% | [5]; at 33.0 µM 27% | [5]; at 50.0 µM 14.9% | [6]; at 1.2 µM 5% | [6]; at 3.7 µM 12% | [6]; at 11.0 µM 48% | [7]; [17] 45% | [15]; at 1.2 µM -2% | [15]; at 3.7 µM -4% | [15]; at 11.0 µM -5% | [15]; at 33.0 µM -14% | [15]; at 100.0 µM -2% | [8]; [17] 21% | [9]; at 1.2 µM -4% | [9]; at 3.7 µM -8% | [9]; [17] 8% | [9]; at 11.0 µM -14% | [9]; at 33.0 µM -20% | [9]; [18] 52% | [9]; at 50.0 µM -29.3% | [9]; at 100.0 µM -2% | [10]; at 1.2 µM 0% | [10]; at 3.7 µM 0% | [10]; at 11.0 µM 2% | [10]; at 33.0 µM 5% | [10]; at 100.0 µM 21% | [11]; at 1.2 µM -1% | [11]; at 3.7 µM -1% | [11]; at 11.0 µM 3% | [11]; at 33.0 µM 7% | [11]; at 100.0 µM 29% | [12]; at 1.2 µM 10% | [12]; at 3.7 µM 31% | [12]; at 11.0 µM 63% | [13]; [17] 58% | [13]; at 50.0 µM 65.9% | [16]; at 1.2 µM 56%
